# The list is not random: actives were taken first. Their share in the collection is about 21%.
# Pf growth 48h: Primary qHTS for delayed death inhibitors of the malarial parasite plastid, 48 hour incubation; Potency, µM (titrated, usually from 28.7 µM), inactives show top-dose activity change, negative = inhibition, usual class: inhibitors; actives 5.9% (n = 310,000); P. falciparum luciferase growth in erythrocytes, 48 h; also: potency is read from the fitted curve at half-maximal effect; % is scaled to controls: 0 for no effect and ±100 for the full control effect
#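 Cell-based growth assay: transgenic P. falciparum expressing firefly luciferase, cultured in red cells within RPMI 1640 containing 0.5% w/v Albumax, 24 mM bicarbonate and gentamycin. A drop in luciferase activity indicates inhibition.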
# Pf growth 96h: Primary qHTS for delayed death inhibitors of the malarial parasite plastid, 96 hour incubation; P. falciparum luciferase reporter growth, 96 h; AID 504834, 2011; Potency, µM (highest dose often 28.7 µM), without a hit: at the top dose activity change, negative = inhibition, usual class: inhibitors; actives 6.9% (n = 320,000); also: potency is read from the fitted curve at half-maximal effect; % is scaled to controls: 0 for no effect and ±100 for the full control effect
#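 Erythrocytes infected with luciferase-expressing P. falciparum were dispensed at 2% hematocrit and 0.05% parasitemia (final), then incubated with compounds 96 hours at 37 C in 5% CO2. Luminescence after detection reagent addition reported growth.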
# SARS PLP yeast: qHTS of Yeast-based Assay for SARS-CoV PLP; Potency, µM (series often up to 32.9 µM), without a hit: at the highest dose activity, positive = growth rescue, usual class: activators; actives 0.19% (n = 330,000); AID 485353, 2010; S. cerevisiae expressing SARS-CoV PLpro, growth rescue; calls by dose curve; also: potency is read from the fitted curve at half-maximal effect; 0% is about no effect; nearly all actives have a fitted effect of over 55% in size
# NS1 inh: qHTS Assay for Inhibitors of Influenza NS1 Protein Function; AID 2326, 2010; Potency, µM (top dose mostly 46.1 µM), without a hit: at the highest dose activity, positive = more growth; actives 0.4% (n = 270,000); calls by dose curve; also: potency is read from the fitted curve at half-maximal effect; actives are rising curves; nearly all actives have a fitted effect of over 50% in size
#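 Compounds were scored for reversing the slow growth caused by influenza A NS1 in S. cerevisiae, measured by optical density at 600 nm. Assay medium contained 2% galactose at pH 6.0; NS1-free yeast of the same strain were the positive control.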
# Shiga toxin inh: A qHTS for Small Molecule Inhibitors of Shiga Toxin; Vero cells, Shiga toxin protein synthesis inhibition reporter; inhibition, % at 38.7 µM; actives 9.2% (n = 290,000); in the data active = inhibition mostly above about 28%, no sharp cut-off; inactive = mostly below about 43%; also: 0% is about no effect
# CHX counter: Cycloheximide Counterscreen for Small Molecule Inhibitors of Shiga Toxin; cell reporter, cycloheximide protein synthesis inhibition counterscreen; max response, %; actives 12% (n = 300,000); in the data active = max response mostly above about 13%, no sharp cut-off; inactive = mostly below about 14%; also: read at 38.3 µM for the half of the compounds with a filed dose; 0% is about no effect
# The depositor's hits bear a star; i = inactive; ? = inconclusive; . = no result shown. Unless noted, calls follow the shape of the dose curve; as a rule, active = well fitted inhibition curve with a large enough effect; inconclusive = small, poorly fitted or top-dose-only effect, or another doubt; inactive = no such curve, though single readings can be large or run the other way.
SMILES,Pf growth 48h,Pf growth 96h,SARS PLP yeast,NS1 inh,Shiga toxin inh,CHX counter
CCn1c(NC(=O)C(C)C)c(-c2ccccc2)c(=O)c2ccccc21,?,3.3%,0.6%,1.5%,1.6,-2.1
CN(C)C(CNC(=O)c1cc(S(=O)(=O)N(C)c2ccccc2)ccc1Cl)c1cccs1 (centres undefined),?,?,-4.8%,-1.6%,-18.4,-0.9
COc1cc(OC)cc(C(=O)NCC(=O)Nc2ccc(-c3ccccc3)cc2)c1,49.6%,33.0%,-0.3%,2.6%,62.7*,20.0*
O=C(Nc1nc2c(Br)cc(Br)cc2c(=O)s1)c1ccco1,4.9%,15.8%,-2.2%,-4.3%,-1.7,-0.8
O=C(COC(=O)CNC(=O)c1ccccc1)NC(=O)NC1CCCCC1,.,.,4.3%,.,.,.
CCNC(=O)NC(=O)C(C)N1C(=O)NC(c2ccccc2)(c2ccccc2)C1=O (centres undefined),?,38.5%,3.0%,23.7%,-2.4,-9.6
CN(CCOc1ccc(-c2ccn(S(=O)(=O)c3ccc(Cl)cc3)n2)cc1)c1ccccn1,10.4µM*,10.4µM*,-1.7%,24.6%,10.8,6.9
O=C(Cc1cccc2ccccc12)Nc1nc2ccccc2[nH]1,?,.,-11.5%,-9.2%,-38.8,-1.7
COc1ccc(CN2C3CCCC2CC(NC(=O)Nc2cccc(C)c2)C3)cc1 (centres undefined),7.38µM*,42.2%,-10.0%,-1.4%,-13.3,-3.2
COc1ccc(C(=O)C=CNNC(=O)c2ccc(Cl)cc2)cc1,?,3.5%,0.3%,1.0%,.,15.7*
CCOc1cc(/C=N/NC(=O)c2cccc([N+](=O)[O-])c2)ccc1OS(=O)(=O)c1ccccc1,11.7µM*,?,-5.2%,?,20.1,-2.6
O=[N+]([O-])c1ccc(N/N=C/c2cccc(O)c2)cc1,88.5%,?,-10.8%,-80.6%,113.2*,52.9*
Cc1cccc(-n2nc3c(c2NC(=O)C(C)C)CS(=O)(=O)C3)c1C,?,-2.4%,-2.9%,1.0%,-18.5,1.3
COCC(C)n1c(C)cc(C(=O)CN2C(=O)NC(Cc3c[nH]c4ccccc34)C2=O)c1C (centres undefined),.,5.22µM*,5.6%,2.7%,34.5,-1.2
O=C(O)CCc1ccc(-c2ccc(Br)cc2)n1-c1cccc(O)c1,58.2%,8.8%,-1.2%,-3.2%,86.8*,32.3*
CCN(CC)C(=S)SC1CCCCN(C(=O)c2ccccc2)C1=O (centres undefined),-0.5%,27.9%,-1.2%,-5.6%,57.2*,35.8*
COc1cccc(N2CCN(C(=O)C3CCCN(c4ncnc5c4nc4n5CCCCC4)C3)CC2)c1 (centres undefined),?,10.4µM*,-23.4%,-24.5%,-5.0,-6.8
C=CCOC(=O)C1=C(C)NC(=O)NC1c1cn(-c2ccccc2)nc1-c1cccs1 (centres undefined),14.7µM*,?,-25.4%,-52.1%,-4.3,-1.5
CCCC(=O)Nc1ccc(C2C(=O)c3ccccc3C2=O)cc1,122.8%,0.0%,8.4%,?,28.0,12.1*
COc1ccc(-c2nnc(NC(=O)c3ccc([N+](=O)[O-])o3)o2)c(OC)c1,14.7µM*,11.7µM*,-5.2%,5.9%,-4.0,-1.6
O=C(CN1CCCc2ccccc21)Nc1cccc(S(=O)(=O)N2CCOCC2)c1,?,?,2.1%,.,.,.
CCN(CC)C(=O)CSc1nc2ccccc2c(=O)n1CCC(=O)NCc1ccc(F)cc1,9.28µM*,?,0.2%,6.7%,8.8,3.1
CCC(=O)N1CCc2cc(S(=O)(=O)CCC(=O)N(C)c3ccc(OC)cc3)ccc21,-13.8%,27.8%,-1.9%,2.9%,-9.6,-1.1
C/C(Cn1nnc2ccccc21)=N\NC(=O)c1ccc(Br)cc1,19.8%,17.9%,-0.6%,.,-1.7,-1.7
Cc1ccc(N=C2CSC(=O)N2)cc1,46.9%,11.5%,0.8%,.,21.7,4.1
SMILES,Pf growth 48h,Pf growth 96h,SARS PLP yeast,NS1 inh,Shiga toxin inh,CHX counter
CCc1nnc(NC(=O)CSc2ccc(Cl)cc2)s1,24.9%,?,?,13.6%,2.5,-0.3
CC1CCCC(NC(=O)c2cccs2)C1C (centres undefined),?,?,1.8%,.,.,.
O=C(N/N=C/c1cccc(Oc2ccccc2)c1)c1ccncc1,6.7%,3.7µM*,-7.3%,.,13.4,12.4
COc1ccccc1OCCOC(=O)Nc1ccccc1,30.6%,8.28µM*,16.3%,6.9%,26.2*,12.8*
Brc1ccc(COc2ncnc3ccccc23)cc1,0.0%,-24.6%,-3.4%,-6.9%,-3.3,7.0
COC(=O)CC[C@@H](C)[C@@H]1CC[C@@H]2[C@@H]3CC[C@H]4C[C@@H](O)CC[C@@]4(C)[C@@H]3CC[C@]21C,.,.,.,-4.0%,.,.
COc1ccc(Nc2ccnc3ccccc23)cc1,11.7µM*,?,2.3%,-6.1%,-3.9,17.6*
CC(=O)Nc1ccc(NC(=S)NC(=O)/C=C/c2ccco2)cc1,0.9%,?,4.9%,12.6%,.,-3.7
COCCn1c(SCC(=O)Nc2c(C)n(C)n(-c3ccccc3)c2=O)nnc1-c1ccncc1,-28.4%,7.7%,-0.1%,.,.,.
N#Cc1ccc(C23CC4(C2)[C@H](CN(Cc2ccc(C(F)(F)F)cc2)[C@@H]4c2ccccc2)C3c2ccccc2)cc1 (some centres undefined),?,?,0.2%,6.6%,-6.1,-2.0
O=C(COc1ccc(-c2nnco2)cc1)Nc1c(Cl)cccc1C(F)(F)F,3.8%,1.8%,-5.6%,.,.,.
CCOc1cc(CNCCc2ccc(S(N)(=O)=O)cc2)ccc1OCc1ccc(Cl)cc1,9.28µM*,?,?,10.2%,-20.4,-4.4
O=C(NC1CCCC1)c1cc(-c2ccc(Cl)c(Cl)c2)on1,9.6%,47.6%,0.7%,-0.3%,45.4*,26.7*
Cc1cc(NC(=O)C(C)SCC(=O)OCC(=O)N(C)c2ccccc2)no1 (centres undefined),-3.0%,?,2.1%,.,.,.
Cc1cc(C)n(CCC(=O)N/N=C/c2ccc(O)cc2)n1,9.1%,-25.3%,-6.5%,-2.0%,-2.6,7.3
Clc1ccc(C2[C@H]3CN(Cc4ccc(-c5ccccc5)cc4)[C@H](c4ccccc4)C34CC2(c2ccccc2)C4)cn1 (some centres undefined),?,-24.1%,-2.5%,3.3%,14.3,-0.4
CCCC(C(=O)NCc1ccco1)N(C(=O)CNS(=O)(=O)c1ccccc1)c1ccccc1OC (centres undefined),10.4µM*,?,5.7%,-48.7%,35.3,0.9
N#Cc1ccc(-c2ccccc2)nc1SCC(=O)c1cc2ccccc2oc1=O,9.28µM*,?,5.8%,16.4%,31.1,9.2
CC(C)C(=O)Nc1cccc(C(=O)Nc2ccc(S(=O)(=O)N3CCOCC3)cc2)c1,-11.2%,10.4µM*,8.4%,-9.9%,-5.3,-1.7
CCOC(=O)C1CCCN(C(=O)c2cc(Cl)ccc2NC(=O)C2=C(C)OCCS2)C1 (centres undefined),13.1µM*,0.9%,0.5%,-1.5%,26.7,-1.6
